TDP1 cell noCPT: qHTS for Inhibitors of human tyrosyl-DNA phosphodiesterase 1 (TDP1): qHTS in cells in absence of CPT | DT40 Tdp1-/- hTDP1 cells, no CPT, ATP luminescence, 48 h | Potency, µM (top dose mostly 46.2 µM), for inactives: at the top dose activity change, negative = growth inhibition, hits mostly inhibitors | hit rate 15% among 420,000 | AID 686978, 2013; note: potency is the fitted concentration of half-maximal effect; nearly all actives have a fitted effect of over 55% in size
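Luminescent ATP content (CellTiter-Glo) served as the growth readout. Knockout chicken DT40 cells expressing human TDP1 were exposed to compounds without camptothecin for a minimum 48 hr at 37 °C.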
IL1B secr inh: qHTS for Inhibitors of Inflammasome Signaling: IL-1-beta AlphaLISA Primary Screen | activity change, % at 57.5 µM | THP-1 LPS/ATP IL-1B secretion, AlphaLISA, 16 h; active compounds read low | hit rate 4.7% among 360,000 | AID 743279, 2014; in the data active = activity change below about -50%; inconclusive = mostly about -30% to -49%
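THP-1 cells pretreated 1 hr with compounds (up to 57.5 uM final), then stimulated with LPS (250 ng/mL final) plus ATP (1.25 mM final); secreted IL-1B measured by AlphaLISA after 16 hr, decreased signal indicating inhibition.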
HT1080 IDH1KD tx: qHTS for induction of synthetic lethality in tumor cells producing 2HG: qHTS for the HT-1080-IDH1KD cell line. HT-1080 IDH1 knockdown viability, ATP luminescence, 48 h. Potency, µM (titrated, usually from 46.1 µM), without a hit: at the highest dose activity, negative = toxicity, hits mostly cytotoxic. hit rate 2% among 360,000;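 note: potency is the fitted concentration of half-maximal effect; 0% = DMSO wells and -100% = cell-free medium wells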
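Assay cells: HT-1080 with IDH1 knockdown, 750 per well, RPMI/5% FBS. Exposure: 48 h at 37 °C following 2 h pre-incubation. Read: CellTiter-Glo luminescence; fitted concentration-response, curve class assigned.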
TDP1 cell CPT: qHTS for Inhibitors of human tyrosyl-DNA phosphodiesterase 1 (TDP1): qHTS in cells in presence of CPT | chicken DT40 Tdp1-/-;hTDP1 cells + 20 nM CPT, ATP luminescence, 48 h | Potency, µM (doses to about 46.2 µM), for inactives: at the highest dose activity change, negative = growth inhibition, hits mostly inhibitors | hit rate 12% among 420,000 | AID 686979, 2013; note: potency is the fitted concentration of half-maximal effect; nearly all actives have a fitted effect of over 55% in size
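Chicken DT40 Tdp1-/- cells complemented with human TDP1, 400 cells/well, exposed to compounds plus 20 nM camptothecin for at least 48 h at 37 C; viability read as ATP content by CellTiter-Glo luminescence.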
ALOX12 inh: Primary qHTS assay for inhibitors of human arachidonate 12S-lipoxygenase (ALOX12): Round 2. Potency, µM (top dose mostly 108 µM), inactives show at the highest dose activity change, negative = inhibition, most hits filed as inhibitors. hit rate 1.1% among 580,000. purified 12hLO, xylenol orange hydroperoxide absorbance. AID 1671190, 2021. Polyunsaturated fatty acid lipoxygenase ALOX12 (Homo sapiens), P18054; note: potency is the fitted concentration of half-maximal effect
Target sequence (P18054 whole entry, looked up): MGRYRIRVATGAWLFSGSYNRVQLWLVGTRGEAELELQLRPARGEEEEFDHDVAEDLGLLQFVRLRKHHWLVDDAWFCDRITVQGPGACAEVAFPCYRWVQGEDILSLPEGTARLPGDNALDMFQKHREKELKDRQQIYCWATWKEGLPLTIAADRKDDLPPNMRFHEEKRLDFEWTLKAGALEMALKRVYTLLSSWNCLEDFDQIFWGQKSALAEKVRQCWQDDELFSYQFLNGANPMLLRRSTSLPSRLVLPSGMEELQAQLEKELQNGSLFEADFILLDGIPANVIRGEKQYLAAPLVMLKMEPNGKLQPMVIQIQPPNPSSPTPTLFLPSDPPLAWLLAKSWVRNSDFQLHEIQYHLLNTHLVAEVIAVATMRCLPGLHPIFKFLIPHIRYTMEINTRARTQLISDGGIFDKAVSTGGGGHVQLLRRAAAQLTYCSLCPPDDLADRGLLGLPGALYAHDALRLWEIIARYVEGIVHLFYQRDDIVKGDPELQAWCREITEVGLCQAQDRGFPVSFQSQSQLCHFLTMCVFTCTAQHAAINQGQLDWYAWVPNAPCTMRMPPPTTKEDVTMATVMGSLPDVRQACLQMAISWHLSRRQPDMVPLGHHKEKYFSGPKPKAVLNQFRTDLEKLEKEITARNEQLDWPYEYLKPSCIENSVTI
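Hydroperoxide product was detected by ferrous iron/xylenol orange as the 573 to 405 nm absorbance ratio. Arachidonic acid at 40 uM (final) was turned over for 30 min at room temperature by 150 nM human 12hLO, pH 7.0 Hepes buffer, after 15 min compound preincubation.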
HT1080-NT tox: qHTS for induction of synthetic lethality in tumor cells producing 2HG: qHTS for the HT-1080-NT fibrosarcoma cell line; hit rate 1.6% among 360,000; Potency, µM (doses to about 46.1 µM), for inactives: top-dose activity, negative = less viability, actives largely listed as cytotoxic; HT-1080-NT fibrosarcoma viability, CellTiter-Glo ATP luminescence, 48 h;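 note: NT is the 2HG producing partner of a matched IDH1 knockdown line; potency is the fitted concentration of half-maximal effect; 0% = DMSO-treated cells and -100% = media-only wells without cells; nearly all actives have a fitted effect of over 55% in size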
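Viability of the 2HG-overproducing fibrosarcoma line after 48 hours of compound exposure at 37 degrees C was determined by luminescence with CellTiter-Glo, and concentration-effect curves were then fitted and categorized.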
* hit, by the source's call; ? = inconclusive; . = no result shown; [ ] = dose if it differs, or a comment. This excerpt belongs to a sample that is enriched for hits. Unless noted, calls come from the whole dose curve; as a rule, active = well fitted curve in the direction sought with a large enough effect; inconclusive = small, poorly fitted or top-dose-only effect, or another doubt; inactive = no such curve, though single readings can be large; an effect the other way counts as inactive or inconclusive. Unless noted, % is set by controls: 0 for no effect and ±100 for the full control effect.

SMILES	TDP1 cell noCPT	IL1B secr inh	HT1080 IDH1KD tx	TDP1 cell CPT	ALOX12 inh	HT1080-NT tox
Cc1ccc2[nH]c(=O)c3cc(C(=O)NCC4CCCO4)sc3c2c1 (stereo unspecified)	?	-81*	8%	-10%	-10%	13%
CCNC(=O)Nc1ccc(OCC(=O)NCc2ccc(C)cc2)nc1	.	.	.	.	30%	.
CCC(=O)N1N=C(c2ccccc2)CC1c1ccc2nccnc2c1 (stereo unspecified)	.	.	.	.	-18%	.
COc1cccc(NC(=O)Cc2ccc(NC(=O)N3CCCCc4ccccc43)cc2)c1	?	.	.	?	-26%	.
COc1cc(NC(=O)COc2cc(O)c3c(c2)OC(C)(C)CC3=O)cc(OC)c1OC	0.26µM*	-3	?	0.46µM*	1%	-20%
Cc1ccc2[nH]c(=O)c(CN(C(=O)c3cccnc3)C3CCCCC3)cc2c1	.	.	.	.	12%	.
CN(C1CCOCC1)C1CCN(C(=O)C2CCCCC2)CC1	.	.	.	.	49%	.
CCn1c(C)c(C(C)=O)c(N2CCN(c3ccccc3)CC2)nc1=S	-9%	19	14%	-12%	?	15%
Cc1ccc(-c2cccc(CN)c2)c(C)c1	.	.	.	.	4%[12.5 µM]	.
CCCCCC/C=N/NC(=O)c1ccc(C(C)(C)C)cc1	.	.	.	.	29%	.
COc1cc(/C=C/C(=O)c2ccc(C)cc2)ccc1OCC#N	?	-114*	21µM*	?	-26%	?
CSCC[C@@H]1NC(=O)c2cc(NC(=O)c3cccc4c3ccn4C)ccc2NC1=O	.	.	.	.	-1%	.
NNC(=O)c1cc(-c2ccccc2)sc1N	-22%	0	13%	-2%	-24%	-4%
Cc1cc(C)c2[nH]c(=O)c(CN(CC3CCCO3)C(=S)Nc3ccccc3)cc2c1 (stereo unspecified)	?	16	11%	?	-7%	3%
COc1ccc(S(=O)(=O)N2CCCCCC2)cc1C(=O)N1CCN(c2ccccc2O)CC1	?	-7	8%	15µM*	-24%	10%
COc1cc(/C(C)=N/NC(=S)NC(C)C)cc(OC)c1OC	1.2µM*	?	-10%	1.3µM*	?	-4%
Cc1ccccc1Oc1ccc2c(c1)[C@@H]1C[C@H](N(C)C(=O)NC3CCCCC3)[C@H]([C@H](C)O)C(=O)N1CC2	?	-20	-14%	?	7%	-19%
COc1ccc(-c2nc3ccc(C(=O)NCC(OC)OC)cc3nc2-c2ccc(OC)cc2)cc1	8.2µM*	-16	-15%	10µM*	0%	-16%
CCCCCCCCN1[C@@H](CC(C)=O)c2cc(C(F)(F)F)ccc2S1(=O)=O	13µM*	32	-3%	?	-7%	-11%
Cc1ccc(NC(=O)Cc2coc3ccc(C(C)C)cc23)cc1Cl	29µM*	.	.	?	-22%	.
Cc1ccc(N=Nc2c(N)nn3c(C)cc(C)nc23)cc1	23µM*	-10	21%	?	1%	23%
CN(C)N(C(=O)c1cc(-c2cccs2)nn1-c1ccccc1)C1CCS(=O)(=O)C1 (stereo unspecified)	-11%	-3	-1%	-5%	0%	-6%
COC(=O)c1sccc1NC(=O)Nc1cccc(C)c1C	0%	6	5%	-17%	34%	14%
CC(NC(=O)C1CCN(C(=O)c2ccc(-n3ccc4ccccc43)s2)CC1)c1ccccc1 (stereo unspecified)	18µM*	.	.	?	-7%	.
O=C(c1ccncc1)N1CCC2(CC1)CN(c1ccccc1)C2	?	.	.	16µM*	-24%[57.4 µM]	.
SMILES	TDP1 cell noCPT	IL1B secr inh	HT1080 IDH1KD tx	TDP1 cell CPT	ALOX12 inh	HT1080-NT tox
Cc1cc(-n2[nH]c(C)c(C)c2=O)nc(-c2ccccc2O)n1	?	82	?	16µM*	14%	-18%
CC(C)CN1CCN(C(=O)c2ccc3c(c2)CC(=O)N3Cc2ccc(F)cc2)CC1	.	.	.	.	0%	.
O=C(Nc1ccc(C2=NCCN2)cc1)c1ccc(C(=O)Nc2ccc(C3=NCCN3)cc2)c(Cl)c1	5.2µM*	7	1%	7.3µM*	0%	-8%
CCOC(=O)c1ccccc1NC(=O)CN(c1ccccc1OC)S(=O)(=O)c1ccc(C)cc1	12µM*	.	.	?	-15%	.
Fc1ccc(-c2nc(CSc3nnc(-c4ccncc4)n3C3CC3)cs2)cc1	.	.	.	.	-23%	.
CCN(CC)c1cc(C)c2cc(NC(=O)c3ccc(OC)c(OC)c3)ccc2n1	23µM*	.	.	21µM*	-1%	.
COc1cc(/C=N/Nc2ccc(C(F)(F)F)cn2)cc(OC)c1O	18µM*	-13	?	?	?	?
